Columns and labels:
Details in all cases: concentration: 1 μM, replicates: in singlicate; n = 1
[1] = system: HPK1
[2] = system: HUNK
[3] = system: ICK
[4] = system: IGF1R
[5] = system: T1, IKK-alpha
T1 construct: gene CHUK

[6] = system: T2, IKK-beta
T2 construct: gene IKBKB

[7] = system: T3, IKK-epsilon
T3 construct: gene IKBKE

[8] = system: INSRR
[9] = system: INSR
[10] = system: IRAK1
[11] = system: IRAK3
[12] = system: IRAK4
[13] = system: ITK
[14] = system: JAK1(JH1domain-catalytic)
[15] = system: JAK1(JH2domain-pseudokinase)
[16] = system: JAK2(JH1domain-catalytic)
[17] = system: JAK3(JH1domain-catalytic)
[18] = system: T4, JNK1
T4 construct: gene MAPK8

[19] = system: T5, JNK2
T5 construct: gene MAPK9

[20] = system: T6, JNK3
T6 construct: gene MAPK10
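Further: KINOMEscan kinase panel screen.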

Compound	%Inh [1] [%]	%Inh [2] [%]	%Inh [3] [%]	%Inh [4] [%]	%Inh [5] [%]	%Inh [6] [%]	%Inh [7] [%]	%Inh [8] [%]	%Inh [9] [%]	%Inh [10] [%]	%Inh [11] [%]	%Inh [12] [%]	%Inh [13] [%]	%Inh [14] [%]	%Inh [15] [%]	%Inh [16] [%]	%Inh [17] [%]	%Inh [18] [%]	%Inh [19] [%]	%Inh [20] [%]
COc1cc2ncn(-c3cc(OCc4sccc4Cl)c(C(N)=O)s3)c2cc1OC [GSK448459]	52	0	12	0	0	0	0	0	0	35	0	4	12	0	0	2	0	20	11	7
CCc1nc(-c2cccc(C)c2)c(-c2ccnc(NCc3ccccc3)c2)s1	0	0	0	0	15	2	0	9	0	0	0	0	13	7	31	0	4	0	8	20
O=C(NCCCN1CCOCC1)c1cccc(Nc2nccc(Nc3ccc(Oc4ccccc4)cc3)n2)c1 [GW663929]	8	0	0	0	0	0	0	0	15	28	63	0	0	46	21	82	0	33	25	16
O=C(c1ccc(-c2cc(-c3c[nH]nc3-c3ccccn3)ccn2)cc1)N1CCOCC1 [GW812171]	0	33	0	0	46	0	0	0	21	14	0	0	5	0	48	37	0	30	19	2
CN1c2ccc(NCc3ccc(F)cc3)cc2-c2c(cnn2C)S1(=O)=O	26	52	0	0	0	0	0	16	0	0	0	0	0	0	11	1	0	0	0	0
NCC(NC(=O)c1cc(-c2cn[nH]c2)c(-c2ccnc3[nH]ccc23)s1)c1ccccc1.O=C(O)C(F)(F)F.O=C(O)C(F)(F)F (stereo not drawn) [GSK1325775]	63	0	3	0	54	79	24	0	3	93.6	0	21	7	45	11	95.7	100	40	7	12
CN(C1=C(c2ccccc2)C(=O)NC1=O)c1ccccc1 [SB-334860]	0	0	13	12	0	0	27	0	5	0	0	0	0	0	6	0	14	0	21	15
Fc1ccc(-c2ncn(CCCN3CCOCC3)c2-c2ccccn2)cc1 [SB-211742]	11	54	0	0	0	0	0	0	0	0	1	0	0	0	0	0	0	20	0	0
O=C(Nc1n[nH]c2cc(-c3cccc(F)c3)ccc12)C1CC1 [SB-735464]	0	0	34	0	25	37	14	2	9	10	0	17	0	12	23	7	0	23	12	17
Cc1ccc(C(=O)NCC(N)=O)cc1-n1c(C)cc(OCc2ccc(F)cc2F)c(Br)c1=O	0	0	0	5	0	0	0	0	0	0	15	0	22	0	49	0	4	0	0	0
O=c1cc(N2CCOCC2)nc2n(Cc3cccc4ccccc34)ccn12 [GSK2333389]	5	0	0	4	29	17	0	0	0	13	0	20	21	7	0	17	0	21	0	0
O=C1NC(=O)C(N2CCc3ccccc32)=C1c1cccc(Cl)c1 [SB-408010]	19	20	40	0	0	10	0	0	0	0	0	0	15	14	0	0	0	41	34	29
c1ccc(-c2n[nH]cc2-c2ccnc3ccccc23)nc1 [GW271431]	27	4	0	12	0	0	22	1	6	6	0	6	14	10	0	3	0	17	33	12
NS(=O)(=O)CCc1cccc(Nc2nccc(-c3c(-c4cccc(NC(=O)c5c(F)cccc5F)c4)nn4ccccc34)n2)c1 [GSK336735]	56	0	0	73	0	0	33	62	39	0	16	9	20	18	0	0	77	36	55	16
COCCNC(=O)c1ccc(-c2cc(C(=O)NC3CC3)cc(F)c2C)cc1 [GW868318]	4	7	40	3	36	29	4	19	10	37	23	13	8	0	16	44	0	38	49	19
COc1ccc(COc2cc(-n3cnc4ccccc43)sc2C(N)=O)cc1 [GSK1024304]	45	14	0	8	0	17	0	0	13	0	2	2	14	0	0	0	0	18	33	10
O=C(NCCNc1ccnc(Nc2ccc(F)cc2)n1)Nc1ccccc1F [GSK1379880]	33	0	0	0	0	0	0	0	0	15	0	11	30	23	0	11	0	32	19	11
Cc1ccc(NC(=O)c2ccnc(N3CCN(C)CC3)c2)cc1-c1ccc(C(=O)NCC2CC2)cc1 [GW775604]	0	34	0	0	0	0	0	0	0	0	0	0	0	0	27	2	0	0	0	0
Cl.Nc1ncnc2occ(-c3ccc(NC(=O)Nc4cc(C(F)(F)F)ccc4F)cc3)c12 [SB-707548]	85	15	5	5	86	35	63	0	23	35	0	3	9	50	7	59	23	9	94.9	12
Cc1nnc(-c2ccc3occ(-c4ccc(C(C)O)cc4)c3c2)o1 (stereo not drawn)	0	0	0	9	0	2	3	6	11	31	1	32	14	0	5	6	9	2	0	0
COc1ccc(Nc2nccc(N3CCC(NC(=O)Nc4cc(C)ccc4C)C3)n2)cc1 (stereo not drawn) [GSK1379741]	36	0	13	0	0	21	0	0	0	18	19	16	10	23	0	0	0	24	0	5

Reference: publication PMC5540273 (PLoS ONE, 2017)
